According to article PMC7862700, “An all-to-all approach to the identification of sequence-specific readers for epigenetic DNA modifications on cytosine”:

Tests used:
Test in all cases: DAPPL (digital affinity profiling via proximity ligation, sequencing); 10 mM Tris-HCl pH 7.5, 50 mM NaCl, 1 mM DTT, 4% glycerol, room temperature, 30 min; GST-TFs on glutathione beads, 16-mer random dsDNA library, 0.1% formaldehyde crosslink after washing; high values mean tight binding
[1] = target: T1, FLI1 (Homo sapiens, UniProt Q01543 1-452); conditions: protein: recombinant; tags: N-terminal GST; dsDNA, one strand shown
T1 sequence: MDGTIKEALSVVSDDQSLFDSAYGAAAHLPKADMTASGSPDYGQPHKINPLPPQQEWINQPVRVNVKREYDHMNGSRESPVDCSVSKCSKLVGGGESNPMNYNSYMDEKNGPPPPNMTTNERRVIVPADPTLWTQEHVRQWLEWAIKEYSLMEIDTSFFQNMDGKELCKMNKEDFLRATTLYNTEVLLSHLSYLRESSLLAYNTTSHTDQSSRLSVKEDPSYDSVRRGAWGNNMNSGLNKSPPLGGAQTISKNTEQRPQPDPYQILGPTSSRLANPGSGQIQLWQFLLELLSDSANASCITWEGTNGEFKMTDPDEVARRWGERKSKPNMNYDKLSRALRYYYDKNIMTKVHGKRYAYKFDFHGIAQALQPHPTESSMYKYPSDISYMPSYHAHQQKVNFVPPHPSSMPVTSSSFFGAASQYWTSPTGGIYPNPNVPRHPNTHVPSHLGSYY
In short: (§1)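 In yeast, human transcription factors were expressed with a GST fusion, then pulled down on glutathione beads and given DNA barcodes. Pooled with a tag-only sample, they were exposed to 200 nmole of a 16-mer random double-stranded DNA library (Tris/NaCl/DTT/glycerol buffer, room temperature, 30 min), washed, crosslinked with 0.1% formaldehyde, proximity-ligated using BsaI/T4 ligase for 1 h at 37 °C, PCR-amplified and read on an Illumina NextSeq500. Each hexamer's frequency of reads for a factor, divided by the matching frequency for the tag-only sample, gives the binding signal.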

[2] = target: T2, ELK1 (Homo sapiens, UniProt P19419 1-428); conditions: protein: recombinant; tags: N-terminal GST; dsDNA, one strand shown
T2 sequence: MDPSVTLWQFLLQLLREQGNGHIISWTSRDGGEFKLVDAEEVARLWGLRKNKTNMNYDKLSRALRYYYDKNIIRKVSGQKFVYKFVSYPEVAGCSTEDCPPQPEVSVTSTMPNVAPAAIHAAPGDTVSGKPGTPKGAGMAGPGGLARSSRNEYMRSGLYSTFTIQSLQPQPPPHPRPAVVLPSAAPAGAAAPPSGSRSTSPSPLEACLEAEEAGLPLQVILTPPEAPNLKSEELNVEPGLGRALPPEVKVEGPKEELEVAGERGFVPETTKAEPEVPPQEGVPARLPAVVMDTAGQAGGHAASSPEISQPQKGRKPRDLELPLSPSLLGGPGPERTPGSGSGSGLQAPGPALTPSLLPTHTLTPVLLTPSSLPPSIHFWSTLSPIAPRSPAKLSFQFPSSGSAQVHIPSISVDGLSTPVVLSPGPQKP
In short: as §1

[3] = target: T3, GABPA (Homo sapiens, UniProt Q06546 1-454); conditions: protein: recombinant; tags: N-terminal GST; dsDNA, one strand shown
T3 sequence: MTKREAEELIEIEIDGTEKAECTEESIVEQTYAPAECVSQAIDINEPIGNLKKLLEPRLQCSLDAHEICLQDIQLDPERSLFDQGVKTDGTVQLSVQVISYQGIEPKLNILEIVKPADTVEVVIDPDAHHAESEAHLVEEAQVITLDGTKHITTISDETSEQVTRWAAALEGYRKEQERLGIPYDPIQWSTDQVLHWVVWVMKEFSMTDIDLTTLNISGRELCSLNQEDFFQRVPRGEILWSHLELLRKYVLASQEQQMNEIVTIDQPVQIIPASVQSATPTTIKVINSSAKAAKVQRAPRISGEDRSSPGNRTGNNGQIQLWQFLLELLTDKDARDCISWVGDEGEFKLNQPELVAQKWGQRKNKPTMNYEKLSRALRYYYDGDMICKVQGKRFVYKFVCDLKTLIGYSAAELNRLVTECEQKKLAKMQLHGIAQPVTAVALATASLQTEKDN
In short: as §1

[4] = target: T4, ERG (Homo sapiens, UniProt P11308 1-479); conditions: protein: recombinant; tags: N-terminal GST; dsDNA, one strand shown
T4 sequence: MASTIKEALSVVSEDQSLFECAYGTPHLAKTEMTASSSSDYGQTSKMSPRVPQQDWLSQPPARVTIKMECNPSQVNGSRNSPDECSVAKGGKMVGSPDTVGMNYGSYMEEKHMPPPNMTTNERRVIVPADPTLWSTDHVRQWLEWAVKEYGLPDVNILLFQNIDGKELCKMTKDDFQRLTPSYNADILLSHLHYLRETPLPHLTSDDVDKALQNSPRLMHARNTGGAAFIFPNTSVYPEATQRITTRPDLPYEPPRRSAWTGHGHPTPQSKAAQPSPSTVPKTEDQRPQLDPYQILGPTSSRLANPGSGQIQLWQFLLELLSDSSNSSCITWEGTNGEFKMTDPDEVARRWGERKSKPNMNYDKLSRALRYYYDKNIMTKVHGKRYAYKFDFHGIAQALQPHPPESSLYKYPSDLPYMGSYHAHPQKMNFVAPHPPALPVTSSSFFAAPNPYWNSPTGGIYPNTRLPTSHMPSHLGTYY
In short: as §1

[5] = target: ELF1 (Homo sapiens, UniProt P32519 1-619); conditions: protein: recombinant; tags: N-terminal GST; dsDNA, one strand shown
ELF1, sequence (P32519 whole entry): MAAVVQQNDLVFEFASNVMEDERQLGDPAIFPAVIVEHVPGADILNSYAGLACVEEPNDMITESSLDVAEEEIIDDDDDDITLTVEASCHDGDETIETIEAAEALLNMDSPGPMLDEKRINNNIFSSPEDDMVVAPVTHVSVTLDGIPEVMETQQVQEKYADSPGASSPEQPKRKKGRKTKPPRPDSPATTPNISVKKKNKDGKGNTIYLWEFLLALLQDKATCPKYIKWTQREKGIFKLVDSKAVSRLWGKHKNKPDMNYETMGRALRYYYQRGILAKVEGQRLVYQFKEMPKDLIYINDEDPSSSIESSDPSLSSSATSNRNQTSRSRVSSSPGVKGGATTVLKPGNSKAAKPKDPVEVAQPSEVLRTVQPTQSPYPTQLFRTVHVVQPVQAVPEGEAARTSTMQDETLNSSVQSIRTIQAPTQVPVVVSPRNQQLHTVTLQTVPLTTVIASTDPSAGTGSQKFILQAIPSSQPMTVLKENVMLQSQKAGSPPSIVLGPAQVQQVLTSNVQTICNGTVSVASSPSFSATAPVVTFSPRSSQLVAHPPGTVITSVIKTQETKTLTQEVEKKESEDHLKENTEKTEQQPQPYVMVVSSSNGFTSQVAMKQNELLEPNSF
In short: as §1

[6] = target: T5, EHF (Homo sapiens, UniProt Q9NZC4 1-300); conditions: protein: recombinant; tags: N-terminal GST; dsDNA, one strand shown
T5 sequence: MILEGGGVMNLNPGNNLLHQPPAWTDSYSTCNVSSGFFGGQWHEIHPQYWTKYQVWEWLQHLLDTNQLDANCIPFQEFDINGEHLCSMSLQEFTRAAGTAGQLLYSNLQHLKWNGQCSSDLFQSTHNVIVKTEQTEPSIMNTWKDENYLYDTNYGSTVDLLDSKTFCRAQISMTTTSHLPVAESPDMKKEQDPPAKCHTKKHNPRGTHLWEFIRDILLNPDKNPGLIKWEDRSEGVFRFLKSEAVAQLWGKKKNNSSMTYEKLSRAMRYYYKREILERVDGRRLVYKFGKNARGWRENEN
In short: as §1

[7] = target: SPI1 (Homo sapiens, UniProt P17947 1-270); conditions: protein: recombinant; tags: N-terminal GST; dsDNA, one strand shown
In short: as §1

[8] = target: SPIB (Homo sapiens, UniProt Q01892 1-262); conditions: protein: recombinant; tags: N-terminal GST; dsDNA, one strand shown
SPIB, sequence (Q01892 whole entry): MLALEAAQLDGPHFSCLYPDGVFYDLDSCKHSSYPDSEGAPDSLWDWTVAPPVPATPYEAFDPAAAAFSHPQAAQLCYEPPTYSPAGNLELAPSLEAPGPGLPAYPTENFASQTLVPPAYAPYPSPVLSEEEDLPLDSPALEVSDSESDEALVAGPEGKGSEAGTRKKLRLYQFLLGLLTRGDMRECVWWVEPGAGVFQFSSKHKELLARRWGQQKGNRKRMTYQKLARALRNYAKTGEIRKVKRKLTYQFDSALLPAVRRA
In short: as §1

[9] = target: T6, ELK3 (Homo sapiens, UniProt P41970 1-407); conditions: protein: recombinant; tags: N-terminal GST; dsDNA, one strand shown
T6 sequence: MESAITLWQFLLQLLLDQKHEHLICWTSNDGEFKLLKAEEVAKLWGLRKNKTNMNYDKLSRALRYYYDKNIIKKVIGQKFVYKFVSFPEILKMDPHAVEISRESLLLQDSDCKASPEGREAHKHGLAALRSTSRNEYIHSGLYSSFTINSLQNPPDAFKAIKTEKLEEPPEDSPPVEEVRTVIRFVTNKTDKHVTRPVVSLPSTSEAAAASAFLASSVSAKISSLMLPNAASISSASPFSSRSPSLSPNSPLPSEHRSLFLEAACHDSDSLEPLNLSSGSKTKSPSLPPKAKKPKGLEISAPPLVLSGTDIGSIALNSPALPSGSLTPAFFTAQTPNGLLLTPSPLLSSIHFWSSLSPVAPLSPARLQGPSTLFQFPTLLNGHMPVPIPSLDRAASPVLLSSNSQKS
In short: as §1

[10] = target: T7, FEV (Homo sapiens, UniProt Q99581 1-238); conditions: protein: recombinant; tags: N-terminal GST; dsDNA, one strand shown
T7 sequence: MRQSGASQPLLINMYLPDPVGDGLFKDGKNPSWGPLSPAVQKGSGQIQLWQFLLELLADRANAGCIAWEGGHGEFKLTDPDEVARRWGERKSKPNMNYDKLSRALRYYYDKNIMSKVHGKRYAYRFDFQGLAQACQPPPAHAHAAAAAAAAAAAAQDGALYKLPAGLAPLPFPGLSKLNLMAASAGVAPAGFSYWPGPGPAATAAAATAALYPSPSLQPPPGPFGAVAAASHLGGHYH
In short: as §1

[11] = target: ETV5 (Homo sapiens, UniProt P41161 1-510); conditions: protein: recombinant; tags: N-terminal GST; dsDNA, one strand shown
ETV5, sequence (P41161 whole entry): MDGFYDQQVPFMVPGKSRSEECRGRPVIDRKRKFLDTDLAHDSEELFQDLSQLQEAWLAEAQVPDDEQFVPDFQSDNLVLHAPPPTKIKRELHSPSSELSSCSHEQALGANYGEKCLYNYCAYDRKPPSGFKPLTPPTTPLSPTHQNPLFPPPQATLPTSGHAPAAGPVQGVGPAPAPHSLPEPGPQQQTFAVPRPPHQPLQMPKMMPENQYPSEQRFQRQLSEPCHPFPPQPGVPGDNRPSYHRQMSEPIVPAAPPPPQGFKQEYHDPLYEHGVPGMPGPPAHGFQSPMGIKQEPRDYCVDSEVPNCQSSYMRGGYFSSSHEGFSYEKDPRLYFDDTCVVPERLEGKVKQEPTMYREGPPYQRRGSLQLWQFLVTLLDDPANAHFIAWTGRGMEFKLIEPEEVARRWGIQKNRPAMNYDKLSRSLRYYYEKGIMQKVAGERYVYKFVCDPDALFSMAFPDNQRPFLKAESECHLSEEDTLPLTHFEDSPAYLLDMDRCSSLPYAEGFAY
In short: as §1

[12] = target: HSF1 (Homo sapiens, UniProt Q00613 1-529); conditions: protein: recombinant; tags: N-terminal GST; chain copies: 3; dsDNA, one strand shown
HSF1, sequence (Q00613 whole entry): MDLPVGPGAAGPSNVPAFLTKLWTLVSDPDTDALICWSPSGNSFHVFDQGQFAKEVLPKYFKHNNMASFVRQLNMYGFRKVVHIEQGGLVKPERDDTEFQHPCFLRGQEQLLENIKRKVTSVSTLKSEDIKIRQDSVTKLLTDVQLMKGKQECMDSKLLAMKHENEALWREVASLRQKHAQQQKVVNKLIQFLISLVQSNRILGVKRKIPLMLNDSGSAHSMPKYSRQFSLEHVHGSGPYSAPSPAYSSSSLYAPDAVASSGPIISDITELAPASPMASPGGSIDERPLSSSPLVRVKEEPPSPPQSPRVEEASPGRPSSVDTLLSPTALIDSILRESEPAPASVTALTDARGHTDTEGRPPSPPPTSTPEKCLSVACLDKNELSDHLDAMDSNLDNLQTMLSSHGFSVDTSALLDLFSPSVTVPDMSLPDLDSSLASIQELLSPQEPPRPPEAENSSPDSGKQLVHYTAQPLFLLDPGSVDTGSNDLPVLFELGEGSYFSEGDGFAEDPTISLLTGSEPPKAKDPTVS
In short: as §1

[13] = target: T8, SPIC (Homo sapiens, UniProt Q8N5J4 1-248); conditions: protein: recombinant; tags: N-terminal GST; dsDNA, one strand shown
T8 sequence: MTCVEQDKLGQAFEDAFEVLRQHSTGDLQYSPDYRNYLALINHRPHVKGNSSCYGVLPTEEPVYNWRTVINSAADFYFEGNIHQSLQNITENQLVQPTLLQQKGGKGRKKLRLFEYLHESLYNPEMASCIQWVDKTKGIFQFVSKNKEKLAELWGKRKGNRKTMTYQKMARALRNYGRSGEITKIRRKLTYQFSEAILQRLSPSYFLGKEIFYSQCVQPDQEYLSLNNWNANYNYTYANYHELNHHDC
In short: as §1

[14] = target: ELF4 (Homo sapiens, UniProt Q99607 1-663); conditions: protein: recombinant; tags: N-terminal GST; dsDNA, one strand shown
ELF4, sequence (Q99607 whole entry): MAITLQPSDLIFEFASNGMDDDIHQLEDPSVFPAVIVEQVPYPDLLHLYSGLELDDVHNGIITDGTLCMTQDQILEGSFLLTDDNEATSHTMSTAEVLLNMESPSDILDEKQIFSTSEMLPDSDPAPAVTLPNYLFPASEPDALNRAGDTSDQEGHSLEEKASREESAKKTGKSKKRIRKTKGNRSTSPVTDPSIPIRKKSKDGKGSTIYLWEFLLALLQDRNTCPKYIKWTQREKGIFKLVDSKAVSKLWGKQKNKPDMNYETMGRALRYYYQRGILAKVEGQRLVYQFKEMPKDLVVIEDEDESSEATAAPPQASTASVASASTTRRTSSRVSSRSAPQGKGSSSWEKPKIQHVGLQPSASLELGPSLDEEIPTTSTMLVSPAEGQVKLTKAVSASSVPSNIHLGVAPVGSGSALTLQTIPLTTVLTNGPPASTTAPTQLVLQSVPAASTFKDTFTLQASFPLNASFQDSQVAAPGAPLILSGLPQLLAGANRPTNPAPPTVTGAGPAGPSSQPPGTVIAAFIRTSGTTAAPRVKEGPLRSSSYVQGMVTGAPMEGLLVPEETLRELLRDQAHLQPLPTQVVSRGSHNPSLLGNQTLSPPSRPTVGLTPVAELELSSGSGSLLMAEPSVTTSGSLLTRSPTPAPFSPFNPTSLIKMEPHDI
In short: as §1

[15] = target: T9, ELK4 (Homo sapiens, UniProt P28324-2 1-405); conditions: protein: recombinant; tags: N-terminal GST; dsDNA, one strand shown
T9 sequence: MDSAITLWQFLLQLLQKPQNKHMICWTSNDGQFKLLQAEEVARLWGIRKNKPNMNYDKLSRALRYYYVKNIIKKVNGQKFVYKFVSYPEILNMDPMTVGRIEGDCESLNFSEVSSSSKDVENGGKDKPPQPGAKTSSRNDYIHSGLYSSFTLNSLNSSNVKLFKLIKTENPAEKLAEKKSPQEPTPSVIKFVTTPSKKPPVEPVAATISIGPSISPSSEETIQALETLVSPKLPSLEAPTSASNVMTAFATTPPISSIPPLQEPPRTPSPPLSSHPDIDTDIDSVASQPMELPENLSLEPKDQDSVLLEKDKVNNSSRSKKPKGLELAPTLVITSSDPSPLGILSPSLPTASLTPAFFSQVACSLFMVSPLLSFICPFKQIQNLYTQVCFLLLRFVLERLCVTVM
In short: as §1

[16] = target: T10, ETV2 (Homo sapiens, UniProt O00321 1-342); conditions: protein: recombinant; tags: N-terminal GST; dsDNA, one strand shown
T10 sequence: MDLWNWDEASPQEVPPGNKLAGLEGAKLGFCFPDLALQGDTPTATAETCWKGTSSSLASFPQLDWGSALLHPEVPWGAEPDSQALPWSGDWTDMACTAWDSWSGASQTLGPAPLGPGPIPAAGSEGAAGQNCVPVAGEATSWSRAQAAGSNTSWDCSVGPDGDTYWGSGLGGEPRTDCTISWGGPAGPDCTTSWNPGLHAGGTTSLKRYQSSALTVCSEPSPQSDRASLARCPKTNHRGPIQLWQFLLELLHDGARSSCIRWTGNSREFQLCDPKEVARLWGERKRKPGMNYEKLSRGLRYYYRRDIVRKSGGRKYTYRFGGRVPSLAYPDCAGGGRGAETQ
In short: as §1

[17] = target: T11, ELF3 (Homo sapiens, UniProt P78545 1-371); conditions: protein: recombinant; tags: N-terminal GST; dsDNA, one strand shown
T11 sequence: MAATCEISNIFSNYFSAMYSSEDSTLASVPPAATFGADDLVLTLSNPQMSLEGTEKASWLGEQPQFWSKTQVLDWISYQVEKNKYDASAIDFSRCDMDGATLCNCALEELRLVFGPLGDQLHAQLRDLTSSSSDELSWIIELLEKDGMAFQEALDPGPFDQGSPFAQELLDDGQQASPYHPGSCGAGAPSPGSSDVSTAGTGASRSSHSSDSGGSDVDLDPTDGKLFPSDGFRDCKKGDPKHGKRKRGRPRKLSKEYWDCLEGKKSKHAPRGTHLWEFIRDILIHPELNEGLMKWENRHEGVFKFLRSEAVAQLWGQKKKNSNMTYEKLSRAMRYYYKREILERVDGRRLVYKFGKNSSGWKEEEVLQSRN
In short: as §1

[18] = target: CRX (Homo sapiens, UniProt O43186 1-299); conditions: protein: recombinant; tags: N-terminal GST; dsDNA, one strand shown
CRX, sequence (O43186 whole entry): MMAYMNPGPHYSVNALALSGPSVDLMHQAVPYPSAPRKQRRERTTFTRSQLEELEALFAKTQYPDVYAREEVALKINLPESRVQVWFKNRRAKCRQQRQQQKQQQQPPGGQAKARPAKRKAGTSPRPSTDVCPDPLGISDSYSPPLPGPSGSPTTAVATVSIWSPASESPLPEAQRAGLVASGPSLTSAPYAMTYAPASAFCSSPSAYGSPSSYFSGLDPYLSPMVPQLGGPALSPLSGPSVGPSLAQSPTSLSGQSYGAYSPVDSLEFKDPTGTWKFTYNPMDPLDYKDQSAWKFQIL
In short: as §1

[19] = target: ETV1 (Homo sapiens, UniProt P50549 1-477); conditions: protein: recombinant; tags: N-terminal GST; dsDNA, one strand shown
ETV1, sequence (P50549 whole entry): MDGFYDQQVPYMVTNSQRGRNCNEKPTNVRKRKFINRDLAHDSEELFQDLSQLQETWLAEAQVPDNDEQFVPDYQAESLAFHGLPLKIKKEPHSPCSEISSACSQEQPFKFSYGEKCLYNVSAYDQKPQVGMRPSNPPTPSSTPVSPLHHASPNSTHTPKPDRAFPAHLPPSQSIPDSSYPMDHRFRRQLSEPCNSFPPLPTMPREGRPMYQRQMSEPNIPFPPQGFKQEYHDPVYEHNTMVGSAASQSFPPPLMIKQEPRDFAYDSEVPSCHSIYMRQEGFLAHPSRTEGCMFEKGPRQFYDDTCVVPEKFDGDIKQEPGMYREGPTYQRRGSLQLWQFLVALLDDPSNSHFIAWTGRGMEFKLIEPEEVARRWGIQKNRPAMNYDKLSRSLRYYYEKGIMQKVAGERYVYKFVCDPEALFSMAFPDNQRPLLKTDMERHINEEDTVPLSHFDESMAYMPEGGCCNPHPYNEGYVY
In short: as §1

TGTTGC
binding signal [1]: 1.33 fold enrichment (6-mer frequency, TF over GST control) | binding signal [2]: 1.32 fold enrichment (6-mer frequency, TF over GST control) | binding signal [3]: 1.33 fold enrichment (6-mer frequency, TF over GST control) | binding signal [4]: 1.3 fold enrichment (6-mer frequency, TF over GST control) | binding signal [5]: 1.31 fold enrichment (6-mer frequency, TF over GST control) | binding signal [6]: 1.3 fold enrichment (6-mer frequency, TF over GST control) | binding signal [7]: 1.33 fold enrichment (6-mer frequency, TF over GST control) | binding signal [8]: 1.35 fold enrichment (6-mer frequency, TF over GST control) | binding signal [9]: 1.4 fold enrichment (6-mer frequency, TF over GST control) | binding signal [10]: 1.25 fold enrichment (6-mer frequency, TF over GST control) | binding signal [11]: 1.35 fold enrichment (6-mer frequency, TF over GST control) | binding signal [12]: 1.02 fold enrichment (6-mer frequency, TF over GST control) | binding signal [13]: 1.17 fold enrichment (6-mer frequency, TF over GST control) | binding signal [14]: 1.34 fold enrichment (6-mer frequency, TF over GST control) | binding signal [15]: 1.37 fold enrichment (6-mer frequency, TF over GST control) | binding signal [16]: 1.15 fold enrichment (6-mer frequency, TF over GST control) | binding signal [17]: 1.28 fold enrichment (6-mer frequency, TF over GST control) | binding signal [18]: 1.08 fold enrichment (6-mer frequency, TF over GST control) | binding signal [19]: 1.4 fold enrichment (6-mer frequency, TF over GST control)
